Among the data in ChEMBL document CHEMBL1961873, “Compounds: GSK PKIS; Assays: Nanosyn kinase panel” (2012) are inhibition values, retold here.

Test [1] has as its target T1, 3-phosphoinositide-dependent protein kinase 1 (Homo sapiens) (UniProt O15530).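 Further: values are mean inhibition of PDK1.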
T1 sequence (whole entry): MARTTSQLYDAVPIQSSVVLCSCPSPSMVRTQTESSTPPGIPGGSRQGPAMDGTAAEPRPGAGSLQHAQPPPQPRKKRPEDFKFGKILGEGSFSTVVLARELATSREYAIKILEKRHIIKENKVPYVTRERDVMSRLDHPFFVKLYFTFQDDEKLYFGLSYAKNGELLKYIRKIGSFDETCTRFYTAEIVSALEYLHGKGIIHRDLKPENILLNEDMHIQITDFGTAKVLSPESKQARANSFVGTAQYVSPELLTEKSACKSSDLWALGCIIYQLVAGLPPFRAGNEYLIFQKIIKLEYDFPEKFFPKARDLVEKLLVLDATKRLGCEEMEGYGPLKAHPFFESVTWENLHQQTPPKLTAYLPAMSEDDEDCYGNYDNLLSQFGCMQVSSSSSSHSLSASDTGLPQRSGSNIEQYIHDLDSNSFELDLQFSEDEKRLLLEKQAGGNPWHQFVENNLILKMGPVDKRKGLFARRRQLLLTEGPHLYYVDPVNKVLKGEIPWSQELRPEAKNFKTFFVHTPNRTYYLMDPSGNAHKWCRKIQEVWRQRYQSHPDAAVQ
As to conditions: at 0.1 µM.

The target in test [2] is cAMP-dependent protein kinase catalytic subunit alpha (Homo sapiens) (UniProt P17612). As to conditions: at 0.1 µM.
The target is the same in test [3]. As to conditions: at 1 µM.
Test [4] has as its target Protein kinase C alpha type (Homo sapiens) (UniProt P17252). To be noted: at 0.1 µM.
Test [5] has the same target. To be noted: at 1 µM.
In test [6] the target is Protein kinase C beta type (Homo sapiens) (UniProt P05771). As to conditions: at 0.1 µM.
Protein kinase C beta type (Homo sapiens), sequence (P05771 2-671 limits assumed): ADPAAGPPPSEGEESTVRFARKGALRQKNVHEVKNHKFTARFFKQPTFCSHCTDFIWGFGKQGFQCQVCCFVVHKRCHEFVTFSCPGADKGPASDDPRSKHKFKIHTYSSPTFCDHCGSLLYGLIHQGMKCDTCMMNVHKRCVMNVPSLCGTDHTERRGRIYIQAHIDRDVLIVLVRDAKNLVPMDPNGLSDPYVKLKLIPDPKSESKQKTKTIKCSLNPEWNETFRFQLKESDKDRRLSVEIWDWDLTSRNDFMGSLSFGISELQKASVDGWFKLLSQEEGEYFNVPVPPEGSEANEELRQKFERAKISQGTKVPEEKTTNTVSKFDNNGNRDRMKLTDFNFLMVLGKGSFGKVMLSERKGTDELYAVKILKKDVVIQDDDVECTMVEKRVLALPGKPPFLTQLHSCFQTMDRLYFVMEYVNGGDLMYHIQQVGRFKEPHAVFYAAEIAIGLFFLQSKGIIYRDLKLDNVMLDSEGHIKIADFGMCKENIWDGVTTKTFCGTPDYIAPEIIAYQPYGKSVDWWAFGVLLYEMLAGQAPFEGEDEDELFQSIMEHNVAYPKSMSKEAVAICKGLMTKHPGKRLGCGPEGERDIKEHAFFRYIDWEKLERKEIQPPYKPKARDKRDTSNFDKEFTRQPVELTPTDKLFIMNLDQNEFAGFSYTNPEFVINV
The target is the same in test [7]. To be noted: at 1 µM.
Test [8] has as its target Protein kinase C eta type (Homo sapiens) (UniProt P24723). To be noted: at 0.1 µM.
Test [9] shares this target. To be noted: at 1 µM.
Test [10] addresses Protein kinase C gamma type (Homo sapiens) (UniProt P05129). As to conditions: at 0.1 µM.
The target is the same in test [11]. As to conditions: at 1 µM.
Test [12] addresses T2, Protein kinase C iota type (Homo sapiens) (UniProt P41743).
T2 sequence (whole entry): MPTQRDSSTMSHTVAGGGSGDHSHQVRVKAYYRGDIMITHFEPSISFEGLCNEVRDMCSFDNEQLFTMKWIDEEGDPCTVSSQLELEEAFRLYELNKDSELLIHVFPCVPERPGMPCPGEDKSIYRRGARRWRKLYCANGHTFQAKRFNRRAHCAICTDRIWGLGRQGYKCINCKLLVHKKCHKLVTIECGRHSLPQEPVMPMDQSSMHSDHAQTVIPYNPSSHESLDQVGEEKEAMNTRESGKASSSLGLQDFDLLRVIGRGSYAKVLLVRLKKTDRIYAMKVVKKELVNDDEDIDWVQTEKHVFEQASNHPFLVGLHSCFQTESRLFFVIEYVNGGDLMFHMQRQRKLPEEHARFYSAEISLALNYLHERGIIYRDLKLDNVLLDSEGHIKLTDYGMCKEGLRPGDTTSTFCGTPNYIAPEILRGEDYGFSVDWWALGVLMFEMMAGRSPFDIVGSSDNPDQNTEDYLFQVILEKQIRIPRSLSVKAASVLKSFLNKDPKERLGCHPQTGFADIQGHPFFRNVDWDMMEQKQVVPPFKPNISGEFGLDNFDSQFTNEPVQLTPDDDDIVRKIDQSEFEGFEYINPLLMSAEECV
To be noted: at 0.1 µM.

Test [13] addresses T2, Protein kinase C iota type (Homo sapiens). As to conditions: at 1 µM.
Test [14] addresses Protein kinase C theta type (Homo sapiens) (UniProt Q04759). As to conditions: at 0.1 µM.
Test [15] has the same target. As to conditions: at 1 µM.
Test [16] deals with Protein kinase C beta type (Homo sapiens) (UniProt P05771). As to conditions: at 0.1 µM. This is another data set of the same source.
Test [17] shares this target. As to conditions: at 1 µM. This is another data set of the same source.
For test [18], the target named is T3, Serine/threonine-protein kinase D1 (Homo sapiens) (UniProt Q15139).
T3 sequence (whole entry): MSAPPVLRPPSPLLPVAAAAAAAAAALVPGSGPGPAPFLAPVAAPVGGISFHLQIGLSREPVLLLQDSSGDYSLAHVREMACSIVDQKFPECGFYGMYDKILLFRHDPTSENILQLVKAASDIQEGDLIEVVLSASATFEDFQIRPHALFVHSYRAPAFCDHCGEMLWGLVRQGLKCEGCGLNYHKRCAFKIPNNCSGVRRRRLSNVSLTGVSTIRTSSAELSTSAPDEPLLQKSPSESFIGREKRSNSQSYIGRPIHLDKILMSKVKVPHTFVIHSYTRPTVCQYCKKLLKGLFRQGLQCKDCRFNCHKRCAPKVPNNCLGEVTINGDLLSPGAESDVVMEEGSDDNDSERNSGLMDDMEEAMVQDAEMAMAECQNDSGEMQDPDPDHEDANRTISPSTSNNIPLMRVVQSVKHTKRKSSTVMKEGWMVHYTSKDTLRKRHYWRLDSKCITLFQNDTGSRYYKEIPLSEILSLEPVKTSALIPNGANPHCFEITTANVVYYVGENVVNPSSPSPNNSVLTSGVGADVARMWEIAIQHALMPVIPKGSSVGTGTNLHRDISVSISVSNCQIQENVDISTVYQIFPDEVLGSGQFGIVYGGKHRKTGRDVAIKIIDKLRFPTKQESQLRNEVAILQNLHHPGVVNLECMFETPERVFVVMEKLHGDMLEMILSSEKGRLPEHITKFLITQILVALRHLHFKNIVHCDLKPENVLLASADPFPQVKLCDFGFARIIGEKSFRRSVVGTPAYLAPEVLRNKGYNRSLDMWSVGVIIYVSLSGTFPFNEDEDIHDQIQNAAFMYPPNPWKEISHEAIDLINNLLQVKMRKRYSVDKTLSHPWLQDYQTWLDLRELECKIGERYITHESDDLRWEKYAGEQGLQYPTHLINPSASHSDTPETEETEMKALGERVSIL
To be noted: at 0.1 µM.

For test [19], the target named is T3, Serine/threonine-protein kinase D1 (Homo sapiens). To be noted: at 1 µM.
For test [20], the target named is T4, Serine/threonine-protein kinase D2 (Homo sapiens) (UniProt Q9BZL6).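 Further: reported percent inhibition values are means, part of the GSK PKIS kinase panel screen.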
T4 sequence (whole entry): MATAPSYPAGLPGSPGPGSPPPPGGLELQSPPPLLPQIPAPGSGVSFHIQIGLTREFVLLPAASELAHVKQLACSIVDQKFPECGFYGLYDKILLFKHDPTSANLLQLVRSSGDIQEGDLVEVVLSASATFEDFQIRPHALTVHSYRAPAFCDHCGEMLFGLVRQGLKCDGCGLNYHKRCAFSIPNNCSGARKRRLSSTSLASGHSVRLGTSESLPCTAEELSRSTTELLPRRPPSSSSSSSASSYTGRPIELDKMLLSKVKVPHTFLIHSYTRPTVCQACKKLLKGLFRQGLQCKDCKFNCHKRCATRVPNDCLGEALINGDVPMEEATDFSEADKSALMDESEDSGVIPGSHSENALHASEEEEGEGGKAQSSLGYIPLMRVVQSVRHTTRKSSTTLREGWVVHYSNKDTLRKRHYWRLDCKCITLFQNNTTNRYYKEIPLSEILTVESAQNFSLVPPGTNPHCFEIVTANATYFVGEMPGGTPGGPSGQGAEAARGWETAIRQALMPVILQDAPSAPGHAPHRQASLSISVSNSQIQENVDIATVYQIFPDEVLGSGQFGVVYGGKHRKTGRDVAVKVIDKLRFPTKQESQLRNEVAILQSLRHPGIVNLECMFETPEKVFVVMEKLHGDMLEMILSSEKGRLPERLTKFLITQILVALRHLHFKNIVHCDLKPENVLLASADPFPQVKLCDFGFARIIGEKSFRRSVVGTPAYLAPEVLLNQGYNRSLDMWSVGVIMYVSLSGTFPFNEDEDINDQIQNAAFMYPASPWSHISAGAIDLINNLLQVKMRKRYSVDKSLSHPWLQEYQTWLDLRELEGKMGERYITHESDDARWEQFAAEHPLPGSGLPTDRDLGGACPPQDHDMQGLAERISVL
As to conditions: at 0.1 µM.

Protein kinase C theta type (Homo sapiens), sequence (Q04759 whole entry, looked up): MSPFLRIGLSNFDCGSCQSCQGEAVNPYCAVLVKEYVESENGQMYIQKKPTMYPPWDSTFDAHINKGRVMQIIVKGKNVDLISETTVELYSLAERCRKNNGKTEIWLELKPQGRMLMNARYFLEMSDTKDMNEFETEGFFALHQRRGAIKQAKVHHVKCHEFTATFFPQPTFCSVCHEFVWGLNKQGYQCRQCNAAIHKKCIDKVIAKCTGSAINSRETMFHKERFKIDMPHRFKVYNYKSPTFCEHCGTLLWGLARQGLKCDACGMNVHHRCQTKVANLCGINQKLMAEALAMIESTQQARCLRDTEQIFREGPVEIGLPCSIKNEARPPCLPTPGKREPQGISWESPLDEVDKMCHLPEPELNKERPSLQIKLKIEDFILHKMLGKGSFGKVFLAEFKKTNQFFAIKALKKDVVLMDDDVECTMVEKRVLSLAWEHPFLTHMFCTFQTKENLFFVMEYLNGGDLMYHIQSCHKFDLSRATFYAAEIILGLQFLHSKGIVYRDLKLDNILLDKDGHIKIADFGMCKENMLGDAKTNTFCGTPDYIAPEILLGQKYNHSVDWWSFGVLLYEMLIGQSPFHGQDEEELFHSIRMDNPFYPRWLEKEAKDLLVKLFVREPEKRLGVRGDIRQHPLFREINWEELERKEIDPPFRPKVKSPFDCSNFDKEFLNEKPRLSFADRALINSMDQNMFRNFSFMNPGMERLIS
Protein kinase C eta type (Homo sapiens), sequence (P24723 whole entry): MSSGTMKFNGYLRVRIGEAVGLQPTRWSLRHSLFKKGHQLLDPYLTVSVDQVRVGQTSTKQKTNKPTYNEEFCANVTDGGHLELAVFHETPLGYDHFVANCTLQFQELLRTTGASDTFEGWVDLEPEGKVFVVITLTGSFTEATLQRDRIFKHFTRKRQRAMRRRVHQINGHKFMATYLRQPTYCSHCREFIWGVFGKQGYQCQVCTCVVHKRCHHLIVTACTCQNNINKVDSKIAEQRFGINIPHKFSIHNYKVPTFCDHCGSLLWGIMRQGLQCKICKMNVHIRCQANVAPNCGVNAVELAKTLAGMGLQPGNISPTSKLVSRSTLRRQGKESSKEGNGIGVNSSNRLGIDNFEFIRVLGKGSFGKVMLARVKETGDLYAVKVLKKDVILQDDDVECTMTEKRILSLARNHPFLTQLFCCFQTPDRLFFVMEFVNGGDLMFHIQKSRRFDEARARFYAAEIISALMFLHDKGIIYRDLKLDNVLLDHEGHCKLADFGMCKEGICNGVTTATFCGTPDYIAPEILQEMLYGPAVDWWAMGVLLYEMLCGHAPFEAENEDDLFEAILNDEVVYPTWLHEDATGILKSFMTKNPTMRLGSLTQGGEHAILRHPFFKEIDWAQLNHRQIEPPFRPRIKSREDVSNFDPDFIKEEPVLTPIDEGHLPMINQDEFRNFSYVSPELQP

Turning to `CC1=C(C(=O)Nc2ccc3[nH]ncc3c2)C(c2ccc(Cl)c(Cl)c2)CC(=O)N1` (stereo not given), the inhibition is 3.64% in test [1]; 7.32% in test [2]; 43.1% in test [3]; 0.41% in [4]; 1.24% in test [5]; -1.01% in test [6]. Besides, the inhibition in [7] is -0.1%; in [8] it was 0.22%; in test [9] it was 14.1%; in test [10], 1.51%; in test [11], -2.08%; in test [12] it was 0.23%. Moreover, the inhibition in test [13] was -0.03%; in test [14], 0.6%; in test [15] it was 5.07%; in test [16], 0.17%; in [17] it was 0.61%; in test [18], 0.89%. Further, the results for the inhibition in test [19] and in [20] were 4.46% and 1.41%, respectively.

Regarding `Nc1nc(-c2ccccn2)c(-c2ccc3ncccc3n2)s1`, the inhibition came to 1.75% in test [1]; 1.32% in test [2]; 1.89% in [3]; 1.07% in [4]; 1.65% in test [5]; 0.07% in [6]. In addition, the inhibition in test [7] was 1.26%; in [8], 5.03%; in test [9], 2.77%; in test [10] it was 1.52%; in test [11], 4.9%; in test [12], 2.73%. The inhibition in [13] is 1.17%; in test [14], 2.24%; in test [15], 3.34%; in [16] it was -0.19%; in test [17], 0.88%; in [18], 2.38%. The inhibition in [19] came to 4.64%; in test [20], 2.92%.

As for `COc1ccccc1Nc1ncc(-c2ccccc2)o1`, the inhibition was 7.73% in test [1]; 1.58% in test [2]; 3.65% in test [3]; 0.95% in [4]; 1.01% in [5]; 1.34% in test [6]. The inhibition in [7] was -6.48%; in test [8] it was 7.06%; in test [9] it was 7.33%; in test [10], -0.19%; in test [11], 3.53%; in [12] it was 3.88%. For the same compound, the inhibition turned out to be 3.75% in test [13]; 3.4% in test [14]; 3.02% in test [15]; 1.12% in test [16]; 1.8% in test [17]; 4.01% in test [18]. Also, the inhibition came to 5.46% in test [19] and 3.84% in test [20].

For `CC1=C(C(=O)Nc2ccc3[nH]ncc3c2)C(c2ccc3ccccc3c2)CC(=O)N1` (stereo not given), the inhibition turned out to be 2.2% in test [1]; 7.18% in test [2]; 45.9% in test [3]; 1.26% in test [4]; 1.61% in [5]; 1.81% in test [6]. The inhibition in test [7] is 0.44%; in test [8] it was 4.97%; in [9] it was 14.1%; in test [10], 0.67%; in test [11] it was 2.79%; in [12], 1.06%. The inhibition stood at 0.77% in test [13]; 1.49% in test [14]; 3% in test [15]; 0.83% in [16]; 1.67% in test [17]; 2.78% in [18]. Moreover, the inhibition in test [19] was determined as 9.17%; in test [20], 2.02%.

Take `CS(=O)(=O)CCNCc1ccc(-c2ccc3ncnc(Nc4ccc(OCc5cccc(F)c5)c(C(F)(F)F)c4)c3c2)o1`: the inhibition in test [1] worked out at 2.02%; in test [2] it was 1.79%; in [3] it was 2.53%; in test [4] it was 1.25%; in test [5] it was 1.29%; in test [6], 0.59%. The inhibition came to 1.62% in test [7]; 4.51% in [8]; 4.84% in [9]; 1.87% in test [10]; 4.01% in test [11]; 2.77% in test [12]. In addition, the inhibition in test [13] was 0.63%; in test [14], 2.4%; in test [15], 2.71%; in [16], 1.67%; in test [17], 2.44%; in test [18], 4.99%. The results for the inhibition in test [19] and in test [20] were 3.72% and 4.63%, respectively.

With `COc1cc2c(cc1Nc1nc(N3CCc4ccccc43)c3cc[nH]c3n1)N(C(=O)CN(C)C)CC2`, the inhibition in [1] came out at 1.89%; in test [2], 1.41%; in test [3], 0.85%; in [4] it was 0.7%; in test [5], 1.9%; in [6] it was 1.5%. The inhibition in [7] was 0.59%; in [8] it was 3.35%; in test [9], -0.3%; in test [10], 1.53%; in [11], 5.19%; in test [12], 1.44%. For the same compound, the inhibition in test [13] was 3.35%; in test [14] it was 1.03%; in [15] it was -0.74%; in test [16], 1.14%; in test [17], 1.29%; in test [18], 1.69%. Moreover, the inhibition was found to be 3.76% in [19] and 1.71% in test [20].

`COc1cc2ncn(-c3cc(OCc4ccccc4C(F)(F)F)c(C(N)=O)s3)c2cc1OC`: the inhibition in test [1] was 0.58%; in [2], -1.97%; in [3], -1.35%; in test [4] it was -3.16%; in test [5], -2.48%; in test [6] it was 0.23%. For the same compound, the inhibition is 0.89% in test [7]; 5.48% in test [8]; 5.95% in [9]; -1.78% in test [10]; 0.51% in test [11]; 3.36% in test [12]. Further, the inhibition turned out to be 3.32% in test [13]; 2.16% in test [14]; 3.1% in test [15]; 1.23% in test [16]; 2% in [17]; 0.73% in test [18]. Also, the inhibition came out at 0.99% in [19] and 1.16% in test [20].
